Records with an inconclusive call do not appear. A call without a number means that no potency is given here. Activity calls are given as the source filed them. Unless noted, calls follow the shape of the dose curve; as a rule, active = well fitted curve in the direction sought with a large enough effect in the repeat runs; inconclusive = weak or mixed curves; inactive = no such curve, though single readings can be large; an effect the other way counts as inactive or inconclusive.
Legend:
[1] = qHTS assay to identify small molecule antagonists of the estrogen related receptor (ERR) signaling pathway - cell viability counter screen (AID 1224818);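 also: series mostly up to about 46 µM; viability measured after 17.5 h of compound exposure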
Summary of the method: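 ERR reporter cells plated 6 h at 37 C/5% CO2, then compounds in DMSO pin-transferred and incubated 17.5 h at 37 C. Viability read as CellTiter-Fluor fluorescence after 30 min at 37 C.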

[2] = qHTS assay to identify small molecule agonists of the estrogen related receptor (ERR) signaling pathway (AID 1224820); also: potency is read from the fitted curve at half-maximal effect
Summary of the method: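 ERR reporter cells (NTP line) plated 2,000/well, incubated 6 h at 37 C/5% CO2, then pinned with compounds in DMSO and held 18 h at 37 C. One-Glo added; luminescence read after 30 min at room temperature.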

[3] = qHTS assay to identify small molecule antagonists of the estrogen related receptor signaling pathway with the pleiotropic PPARgamma coactivator (PGC) cell viability counter screen (AID 1224822; also: potency is read from the fitted curve at half-maximal effect)
Summary of the method: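 PGC/ERR cells were seeded at 2,000 cells/well, rested 6 h at 37 C/5% CO2, then given compounds in DMSO by pin tool and incubated 17.5 h at 37 C. Viability came from CellTiter-Fluor fluorescence after 30 min.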

[4] = qHTS assay to identify small molecule agonists of the estrogen related receptor signaling pathway with the pleiotropic PPARgamma coactivator (PGC) (AID 1224823); also: potency is read from the fitted curve at half-maximal effect
Summary of the method: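 PGC/ERR reporter cells were seeded, rested 6 h at 37 C/5% CO2, then exposed to compounds in DMSO by pin transfer for 18 h at 37 C. Luciferase activity was read as luminescence after One-Glo reagent and 30 min at room temperature.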

[5] = system: estrogen-related receptor alpha (ERRalpha) with PGC-1alpha coactivator, human; experiment: qHTS assay to identify small molecule antagonists of the estrogen related receptor signaling pathway with the pleiotropic PPARgamma coactivator (PGC) (AID 1224821; calls by dose curve; also: nearly all actives have a fitted effect of over 50% in size; also: potency is read from the fitted curve at half-maximal effect)
Summary of the method: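 Cells engineered for PGC/ERR signalling (line from NTP) were plated 6 h at 37 C/5% CO2, then exposed to DMSO-dissolved compound for 18 h at 37 C. Luciferase activity was read by One-Glo luminescence after 30 min at room temperature.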

[6] = qHTS assay to identify small molecule antagonists of the estrogen related receptor (ERR) signaling pathway (AID 1224819; also: nearly all actives have a fitted effect of over 50% in size; also: potency is read from the fitted curve at half-maximal effect)
Summary of the method: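 ERR reporter cells were plated at 2,000 cells/well and left 6 h at 37 C/5% CO2 before pin-tool transfer of compounds in DMSO. After 18 h at 37 C, One-Glo was added and luminescence was read 30 min later at room temperature.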

[7] = qHTS assay to identify small molecule antagonists of the estrogen related receptor (ERR) signaling pathway from Tox21 library - cell viability counter screen (AID 1224834); also: nearly all actives have a fitted effect of over 30% in size
Summary of the method: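 ERR reporter cells were plated 6 h before compound addition, then exposed to test compounds in DMSO for 17.5 h at 37 C. Viability was read as CellTiter-Fluor fluorescence after a 30-minute incubation at 37 C.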

[8] = qHTS assay to identify small molecule agonists of the constitutive androstane receptor (CAR) signaling pathway - cell viability counter screen (AID 1224836); also: series mostly up to about 92 µM; nearly all actives have a fitted effect of over 45% in size
Summary of the method: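 HepG2-CYP2B6-hCAR, 2500 cells/well, 4 h pre-incubation; cpd 15 conc + PK11195 0.75 uM final; 23 h, 37 C/5% CO2; CellTiter-Fluor, fluorescence.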

[9] = qHTS assay to identify small molecule antagonists of the constitutive androstane receptor (CAR) signaling pathway - cell viability counter screen (AID 1224837); also: series mostly up to about 92 µM; nearly all actives have a fitted effect of over 45% in size
Summary of the method: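 HepG2 cells stably expressing hCAR and a CYP2B6-2.2kb reporter were plated and pre-incubated 4 hr at 37 C/5% CO2, then given compounds at 15 concentrations plus 50 nM CITCO (final). After 23 hr, viability was read by CellTiter-Fluor fluorescence.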

[10] = qHTS assay to identify small molecule antagonists of the estrogen related receptor signaling pathway with the pleiotropic PPARgamma coactivator (PGC) from Tox21 10K library - cell viability counter screen (AID 1224840; active = well fitted cell-killing curve with a large enough effect in the repeat runs, not every such curve was filed as active; also: nearly all actives have a fitted effect of over 40% in size)
Summary of the method: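 PGC/ERR cells were seeded at 2,000 cells/well and left 6 hours at 37 C/5% CO2 before pin-tool addition of compounds in DMSO. After 17.5 hours at 37 C, CellTiter-Fluor was added and fluorescence read 30 minutes later.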

[11] = target: Thyrotropin receptor (Homo sapiens) (UniProt P16473); experiment: qHTS assay to identify small molecule agonists of the thyroid stimulating hormone receptor (TSHR) signaling pathway (AID 1224843; calls by dose curve; also: nearly all actives have a fitted effect of over 45% in size)
Chain of Thyrotropin receptor (Homo sapiens) (P16473 whole entry, looked up): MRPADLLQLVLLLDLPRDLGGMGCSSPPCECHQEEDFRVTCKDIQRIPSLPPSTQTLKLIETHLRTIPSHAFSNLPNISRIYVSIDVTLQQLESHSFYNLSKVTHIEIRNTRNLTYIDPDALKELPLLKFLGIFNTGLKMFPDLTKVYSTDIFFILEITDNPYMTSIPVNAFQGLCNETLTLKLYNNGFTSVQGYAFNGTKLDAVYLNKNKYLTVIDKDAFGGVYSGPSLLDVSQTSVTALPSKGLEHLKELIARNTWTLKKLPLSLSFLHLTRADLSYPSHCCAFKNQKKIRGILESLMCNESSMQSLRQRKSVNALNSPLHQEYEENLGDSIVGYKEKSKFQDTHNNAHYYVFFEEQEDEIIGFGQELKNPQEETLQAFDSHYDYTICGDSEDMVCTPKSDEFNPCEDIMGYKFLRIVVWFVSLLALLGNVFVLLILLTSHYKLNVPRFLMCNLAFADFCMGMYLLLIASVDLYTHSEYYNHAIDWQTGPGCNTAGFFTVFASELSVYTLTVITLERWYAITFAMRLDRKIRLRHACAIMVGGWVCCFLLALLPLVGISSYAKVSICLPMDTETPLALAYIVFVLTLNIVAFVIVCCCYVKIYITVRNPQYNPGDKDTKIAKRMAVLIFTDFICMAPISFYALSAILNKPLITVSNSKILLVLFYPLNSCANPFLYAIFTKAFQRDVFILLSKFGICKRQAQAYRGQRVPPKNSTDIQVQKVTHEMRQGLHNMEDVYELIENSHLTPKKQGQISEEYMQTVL
Summary of the method: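 TSHR-expressing HEK293 cells (800 per well) were exposed to compounds for 30 min at room temperature. cAMP was then detected by HTRF competition with cAMP-d2 and anti-cAMP cryptate, read after 1 h at room temperature. Fifteen concentrations, triplicate.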

[12] = qHTS assay to identify small molecule agonists of H2AX (AID 1224845; active = well fitted activation curve with a large enough effect in the signal ratio in the repeat runs, not every such curve was filed as active; the % refers to the signal ratio)
Summary of the method: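 Wild-type CHO-K1 cells plated overnight, then exposed 3 hr at 37C to compounds at 15 concentrations (0.76% DMSO). Lysed, then HTRF anti-pH2AX(S139)-cryptate/anti-H2AX-d2 detection after 24 hr at room temperature; emissions 665 and 620 nm.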

[13] = qHTS assay to identify small molecule agonists of the hypoxia (HIF-1) signaling pathway (AID 1224846; active = well fitted activation curve with a large enough effect in the signal ratio in the repeat runs, not every such curve was filed as active; the % refers to the signal ratio)
Summary of the method: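 HRE-bla ME-180 cells (beta-lactamase reporter under hypoxia response element) were plated at 2,000 cells/well in medium with 0.5% dialyzed FBS, rested 5 hrs, then given compounds in DMSO for 17 hrs at 37C, 5% CO2. Reporter induction was read with CCF4-AM FRET substrate.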

[14] = qHTS assay to identify small molecule agonists of H2AX - cell viability counter screen (AID 1224847; calls by dose curve; also: top concentration of the series differs between compounds; nearly all actives have a fitted effect of over 30% in size)
Summary of the method: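 Cells plated first: CHO-K1, 1000 per well in 10% FBS medium, incubated overnight at 37C. Then 15-point compound titration added (final DMSO 0.76%) for 3 hr. Finally CellTiter-Glo added and luminescence read.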

C[C@]12C=CC(=O)C=C1CC[C@@H]1C2=CC[C@]2(C)[C@@H](C(=O)CN3CCN(c4cc(N5CCCC5)nc(N5CCCC5)n4)CC3)CC[C@@H]12
Potency [1]: inactive | Potency [2]: inactive | Potency [3]: inactive | Potency [4]: inactive

CCC1(O)CC2CN(CCc3c([nH]c4ccccc34)[C@@](C(=O)OC)(c3cc4c(cc3OC)N(C)C3[C@]45CCN4CC=C[C@@](CC)([C@@H](OC(C)=O)[C@]3(O)C(=O)OC)[C@H]45)C2)C1 (stereo partly drawn)
Potency [1]: inactive | Potency [2]: inactive | Potency [3]: inactive | Potency [4]: inactive

CC(=O)/C(C)=N/O
Potency [1]: inactive | Potency [3]: inactive | Potency [4]: inactive

CC(C)NC[C@H](O)COc1cccc2[nH]ccc12
Potency [1]: inactive | Potency [3]: inactive

CN1C2CCC1CC(OC(=O)C(CO)c1ccccc1)C2 (stereo not drawn)
Potency [1]: inactive | Potency [3]: inactive

CSC(=N)N
Potency [1]: inactive | Potency [3]: inactive

O=C(O)CNC(=O)C(CS)Cc1ccccc1 (stereo not drawn)
Potency [1]: inactive | Potency [5]: inactive | Potency [3]: inactive

O=c1[nH]c2cc(C(F)(F)F)ccc2n1-c1cc(C(F)(F)F)ccc1O
Potency [1]: inactive | Potency [5]: inactive | Potency [3]: inactive | Potency [4]: inactive

Nc1ccn([C@H]2O[C@H](CO)[C@@H](O)C2(F)F)c(=O)n1
Potency [1]: inactive | Potency [3]: inactive

CC(C)(C)NCC(O)COc1nsnc1N1CCOCC1 (stereo not drawn)
Potency [1]: inactive | Potency [3]: inactive

COc1cc(C(O)CO)ccc1O (stereo not drawn)
Potency [1]: inactive | Potency [3]: inactive

CN1CCc2cccc3c2C1Cc1ccc(O)c(O)c1-3 (stereo not drawn)
Potency [1]: inactive | Potency [5]: 26.6 µM (active) | Potency [4]: inactive

CC1=C(C(=O)O)N2C(=O)[C@@H](NC(=O)C(N)C3=CCC=CC3)[C@H]2SC1 (stereo partly drawn)
Potency [1]: inactive | Potency [3]: inactive

O=C1NC(O)=NC1(c1ccccc1)c1ccccc1
Potency [1]: inactive | Potency [3]: inactive

N=C(N)c1ccc(OCCCCCOc2ccc(C(=N)N)cc2)cc1 (tested in a mixture with another compound)
Potency [1]: inactive | Potency [2]: inactive | Potency [3]: inactive | Potency [4]: inactive

Clc1ccc(N2CCN(Cc3cc4ccccn4n3)CC2)cc1
Potency [1]: inactive | Potency [2]: inactive | Potency [4]: inactive

CCCCCCCCCCCCCCC[C@H](O)[C@H](N)CO
Potency [1]: inactive | Potency [3]: inactive

COc1ccc(CCn2nnnc2C2(c3ccc(C)cc3)CC2)cc1
Potency [1]: inactive | Potency [2]: inactive | Potency [3]: inactive | Potency [4]: inactive

C=CCN1CCc2cc(O)c(O)cc2C(c2ccccc2)C1 (stereo not drawn)
Potency [1]: inactive | Potency [5]: inactive | Potency [3]: inactive | Potency [4]: inactive

CCC1(O)CC2CN(CCc3c([nH]c4ccccc34)[C@@](C(=O)OC)(c3cc4c(cc3OC)N(C=O)C3[C@]45CCN4CC=C[C@@](CC)([C@@H](OC(C)=O)[C@]3(O)C(=O)OC)[C@H]45)C2)C1 (stereo partly drawn)
Potency [1]: inactive | Potency [3]: inactive

CN1C2CC(OC(=O)[C@H](CO)c3ccccc3)CC1C1OC12 (stereo partly drawn)
Potency [1]: inactive | Potency [3]: inactive

C=C[C@H]1CN2CC[C@@H]1C[C@H]2[C@H](O)c1ccnc2ccc(OC)cc12
Potency [1]: inactive | Potency [3]: inactive

O=C(c1ccc2c(c1)OCCO2)N1CCCCC1
Potency [1]: inactive | Potency [5]: inactive | Potency [3]: inactive | Potency [4]: inactive

NCC(O)c1ccc(O)c(O)c1 (stereo not drawn)
Potency [1]: inactive | Potency [3]: inactive

CC[C@H]1OC(=O)[C@H](C)C(O[C@H]2C[C@@](C)(OC)[C@@H](O)[C@H](C)O2)[C@H](C)[C@@H](OC2O[C@H](C)C[C@H](N(C)C)[C@H]2O)[C@](C)(O)C[C@@H](C)CN(C)[C@H](C)[C@@H](O)[C@]1(C)O (stereo partly drawn)
Potency [1]: inactive | Potency [3]: inactive

Cc1cccc(C)c1OCC(N)C(C)C (stereo not drawn)
Potency [1]: inactive | Potency [5]: inactive | Potency [3]: inactive | Potency [4]: inactive

CNC(=O)c1cc2c(cn1)[nH]c1ccccc12
Potency [1]: inactive | Potency [5]: inactive | Potency [3]: inactive | Potency [4]: inactive

CN1C2CCC1CC(OC(=O)c1c[nH]c3ccccc13)C2 (stereo not drawn)
Potency [1]: inactive | Potency [3]: inactive

CC(C)NC[C@H](O)COc1cccc2ccccc12
Potency [1]: inactive | Potency [3]: inactive

O=C(NOCC1CC1)c1cc(Br)c(F)c(F)c1Nc1ccc(I)cc1Cl
Potency [6]: 2.98 µM (active) | Potency [2]: inactive

Cc1ccc(S(=O)(=O)/C=C/C#N)cc1
Potency [6]: inactive | Potency [2]: 17.4 µM (active) | Potency [5]: inactive | Potency [4]: 15.5 µM (active)

CCCCCCCCCCCCCCCCCCOC[C@H](COP(=O)([O-])OCC[N+](C)(C)C)OC
Potency [6]: inactive | Potency [2]: inactive | Potency [5]: inactive | Potency [3]: inactive | Potency [4]: inactive

C/C(=C\c1ccc(C(=O)O)cc1)c1ccc2c(c1)C(C)(C)CCC2(C)C
Potency [1]: inactive | Potency [7]: inactive | Potency [8]: inactive | Potency [9]: inactive | Potency [10]: inactive | Potency [11]: inactive | Potency [12]: inactive | Potency [13]: inactive | Potency [14]: inactive

Cc1nc(N=Nc2ccc(C(=O)O)cc2)c(COP(=O)(O)O)c(C=O)c1O
Potency [6]: inactive | Potency [2]: inactive | Potency [5]: inactive | Potency [3]: inactive | Potency [4]: inactive

O=C1c2ccccc2C(=O)c2c(NCCc3ccc(O)cc3)ccc(NCCc3ccc(O)cc3)c21
Potency [6]: 18.1 µM (active) | Potency [2]: inactive | Potency [5]: inactive | Potency [3]: 11.9 µM (active) | Potency [4]: inactive

[Li+]
Potency [6]: inactive | Potency [2]: inactive | Potency [5]: inactive | Potency [3]: inactive

COc1ccc(/C=C2\COc3ccc(C)cc3C2=O)cc1O
Potency [6]: inactive | Potency [2]: 1.19 µM (active) | Potency [5]: inactive | Potency [3]: inactive
